Data on 109 sequences can be found in the supplement of paper PMC4166925.

± gives the standard deviation of the averaged measurements. In all, about 33,000 sequences were measured (“E-score (dimensionless, -0.5 to 0.5)”: median about -0.049, highest 2% from about 0.37 on). The list comes from a sample in which the highest values are over-represented; it also holds similar and randomly drawn sequences.

This assay relates to T1, PmTbr T-box DNA-binding domain (GST fusion).
T1 sequence: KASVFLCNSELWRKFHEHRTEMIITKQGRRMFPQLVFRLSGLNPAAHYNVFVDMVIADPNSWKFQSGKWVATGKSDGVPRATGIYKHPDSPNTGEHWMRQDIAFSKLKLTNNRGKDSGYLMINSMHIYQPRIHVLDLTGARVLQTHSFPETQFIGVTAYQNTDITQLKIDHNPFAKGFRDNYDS
The assay is described as follows: PBM E-score of 8-mer (E-score (dimensionless, -0.5 to 0.5)); Tbr is Tbrain of the sea star Patiria miniata (Pm) or the sea urchin Strongylocentrotus purpuratus (Sp); higher = stronger binding preference. The conditions noted are these: the construct has about 5 more residues each side. How it is done: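 Universal protein-binding microarray (Agilent AMADID 016060, 60-bp probes with a 35-bp variable region) incubated with 200 nM GST-fused Patiria miniata Tbr T-box DNA-binding domain (residues 272-466) in PBS pH 7.5. Scored for every ungapped 8-mer (given with its reverse complement) by the Universal PBM Analysis Suite as E-score (modified Wilcoxon-Mann-Whitney enrichment, range -0.5 to 0.5; >0.45 counts as bound) and Z-score of median probe intensity. Two replicate arrays (datasets 1 and 2).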
As to TGGTGCAA, the “PBM E-score of 8-mer” value is 0.192 ± 0.012.

For ACTAACAG, the “PBM E-score of 8-mer” value was 0.216 ± 0.045.

With GAACCTAC, the “PBM E-score of 8-mer” value came out at -0.179 ± 0.00047.

As for CCAACACG, the “PBM E-score of 8-mer” value was 0.274 ± 0.0077.

With CATCACAC, the “PBM E-score of 8-mer” value worked out at 0.4576 ± 0.0032.

As for CACTTCGG, the “PBM E-score of 8-mer” value was determined as 0.363 ± 0.015.

Turning to ACTCGCAC, the “PBM E-score of 8-mer” value is 0.4 ± 0.0077.

Take ACTCGCCA: the “PBM E-score of 8-mer” value stood at 0.144 ± 0.015.

In the case of GAAGGACA, the “PBM E-score of 8-mer” value is -0.0775 ± 0.028.

As for ACACTGTG, the “PBM E-score of 8-mer” value is 0.227 ± 0.0059.

As to CAAGGGGC, the “PBM E-score of 8-mer” value worked out at -0.095 ± 0.021.

Turning to CCATGAGC, the “PBM E-score of 8-mer” value was found to be -0.138 ± 0.16.

Consider AATACTCT, for which the “PBM E-score of 8-mer” value amounted to -0.111 ± 0.064.

Take AGAGTGTC: the “PBM E-score of 8-mer” value worked out at 0.385 ± 0.0076.

Take GCTAACCC: the “PBM E-score of 8-mer” value was 0.00156 ± 0.0032.

For the sequence ACTCACAC, the “PBM E-score of 8-mer” value stood at 0.4612 ± 0.00083.

In the case of AGGAAGGG, the “PBM E-score of 8-mer” value was -0.28 ± 0.01.

Regarding TGGTGTAA, the “PBM E-score of 8-mer” value was 0.28 ± 0.011.

With CCCACCAA, the “PBM E-score of 8-mer” value came out at -0.112 ± 0.048.

With CCCTCTCG, the “PBM E-score of 8-mer” value is 0.0695 ± 0.027.

GTAGGTGA: the “PBM E-score of 8-mer” value came to 0.397 ± 0.02.

Consider ACAGTAAC, for which the “PBM E-score of 8-mer” value stood at 0.186 ± 0.054.

Consider ATGTGCCC, for which the “PBM E-score of 8-mer” value is -0.0261 ± 0.068.

On to ACGCCTGC, for which the “PBM E-score of 8-mer” value is 0.24 ± 0.0036.

As for GATTGTCA, the “PBM E-score of 8-mer” value was 0.298 ± 0.0064.

Regarding ACGTGTCA, the “PBM E-score of 8-mer” value turned out to be 0.4563 ± 0.0033.

In the case of ACTGATCG, the “PBM E-score of 8-mer” value was -0.0574 ± 0.0033.

As to CACACCCA, the “PBM E-score of 8-mer” value amounted to 0.423 ± 0.012.

For CTGTAGCA, the “PBM E-score of 8-mer” value was -0.0144 ± 0.079.

With CGTTAACA, the “PBM E-score of 8-mer” value is 0.372 ± 0.044.

Turning to TGTCGACA, the “PBM E-score of 8-mer” value is 0.371 ± 0.0078.

Take GCACCCTA: the “PBM E-score of 8-mer” value was 0.133 ± 0.089.

On to CAGACACC, for which the “PBM E-score of 8-mer” value was 0.355 ± 0.0066.

As for CGAACACC, the “PBM E-score of 8-mer” value came to 0.3416 ± 0.0028.

For the sequence GGTGCTAC, the “PBM E-score of 8-mer” value worked out at 0.434 ± 0.0055.

As to ATGTCGAA, the “PBM E-score of 8-mer” value is -0.0919 ± 0.073.

With ACAAGTCT, the “PBM E-score of 8-mer” value was 0.103 ± 0.044.

Take ATGTCCGG: the “PBM E-score of 8-mer” value was -0.174 ± 0.071.

As for ACCACGCG, the “PBM E-score of 8-mer” value was 0.1217 ± 0.0011.

Regarding CTTACCTA, the “PBM E-score of 8-mer” value was found to be -0.153 ± 0.059.

ACGATCTG: the “PBM E-score of 8-mer” value came to 0.189 ± 0.015.

For the sequence CCAGTGTC, the “PBM E-score of 8-mer” value amounted to 0.0539 ± 0.05.

GCCGACCC: the “PBM E-score of 8-mer” value was -0.256 ± 0.038.

For the sequence CAGGAGAC, the “PBM E-score of 8-mer” value was -0.136 ± 0.017.

For ATTGGCAC, the “PBM E-score of 8-mer” value worked out at 0.385 ± 0.0064.

Consider GAGCTTCA, for which the “PBM E-score of 8-mer” value is -0.137 ± 0.0098.

CTCGACAG: the “PBM E-score of 8-mer” value is 0.244 ± 0.018.

AACACATT: the “PBM E-score of 8-mer” value is 0.389 ± 0.028.

Take ACATTACC: the “PBM E-score of 8-mer” value is -0.144 ± 0.023.

On to TAGGGTAA, for which the “PBM E-score of 8-mer” value was -0.0929 ± 0.022.

On to ACTTTTCT, for which the “PBM E-score of 8-mer” value was 0.0687 ± 0.099.

For CTGTCAGA, the “PBM E-score of 8-mer” value came out at 0.211 ± 0.014.

As to AATCACAC, the “PBM E-score of 8-mer” value was 0.462 ± 0.0075.

Turning to TCTTGTCA, the “PBM E-score of 8-mer” value was 0.207 ± 0.023.

Consider AGAACCCT, for which the “PBM E-score of 8-mer” value was -0.229 ± 0.014.

Consider AACCTTGG, for which the “PBM E-score of 8-mer” value was -0.183 ± 0.041.

In the case of CAAGCTCC, the “PBM E-score of 8-mer” value worked out at -0.181 ± 0.059.

In the case of CTACTCGA, the “PBM E-score of 8-mer” value was -0.0985 ± 0.018.

For the sequence GGCGATAA, the “PBM E-score of 8-mer” value was found to be 0.276 ± 0.048.

In the case of GATGCGAA, the “PBM E-score of 8-mer” value was 0.186 ± 0.038.

TGGCACCA: the “PBM E-score of 8-mer” value was determined as 0.377 ± 0.0055.

As to AGCACCCT, the “PBM E-score of 8-mer” value was 0.309 ± 0.031.

Take CTTCTCAC: the “PBM E-score of 8-mer” value came out at 0.365 ± 0.01.

In the case of GGTGTCAA, the “PBM E-score of 8-mer” value is 0.474 ± 0.0055.

Regarding GGGTGCCA, the “PBM E-score of 8-mer” value was found to be 0.426 ± 0.011.

In the case of ACTGCTGG, the “PBM E-score of 8-mer” value is -0.191 ± 0.0095.

On to GGTCGCAA, for which the “PBM E-score of 8-mer” value worked out at 0.205 ± 0.0044.

In the case of ACTTCACG, the “PBM E-score of 8-mer” value is 0.262 ± 0.038.

Regarding ACACATCG, the “PBM E-score of 8-mer” value was 0.382 ± 0.017.

As to ACGGTGTA, the “PBM E-score of 8-mer” value was 0.16 ± 0.0067.

With AACCTCTA, the “PBM E-score of 8-mer” value was found to be -0.151 ± 0.025.

With ACCATTAA, the “PBM E-score of 8-mer” value stood at -0.0404 ± 0.015.

Regarding AACGAGCC, the “PBM E-score of 8-mer” value is -0.319 ± 0.096.

For ACACACAT, the “PBM E-score of 8-mer” value was 0.288 ± 0.013.

As for ACAACAAT, the “PBM E-score of 8-mer” value was 0.109 ± 0.024.

On to CTGGGCCA, for which the “PBM E-score of 8-mer” value was -0.217 ± 0.042.

In the case of AGTCCTAG, the “PBM E-score of 8-mer” value amounted to -0.0285 ± 0.042.

For the sequence TTGCCAAA, the “PBM E-score of 8-mer” value turned out to be 0.11 ± 0.066.

As to AGGTGAAA, the “PBM E-score of 8-mer” value was 0.347 ± 0.022.

CACCAATA: the “PBM E-score of 8-mer” value stood at 0.224 ± 0.056.

CGTATGCA: the “PBM E-score of 8-mer” value was -0.0979 ± 0.032.

ATGTGCGA: the “PBM E-score of 8-mer” value was found to be 0.4691 ± 0.0032.

For the sequence ATTCGCAA, the “PBM E-score of 8-mer” value was 0.298 ± 0.027.

With TCCTAGAA, the “PBM E-score of 8-mer” value was found to be -0.0822 ± 0.13.

On to CGTTCGCC, for which the “PBM E-score of 8-mer” value was found to be 0.0701 ± 0.066.

For ACCTGGGG, the “PBM E-score of 8-mer” value worked out at 0.0226 ± 0.0096.

For GAATTGTC, the “PBM E-score of 8-mer” value is 0.184 ± 0.0043.

For AATTGGCA, the “PBM E-score of 8-mer” value was 0.247 ± 0.036.

As for CATCTGCC, the “PBM E-score of 8-mer” value stood at -0.176 ± 0.007.

Turning to AGAGTTGA, the “PBM E-score of 8-mer” value was found to be 0.0684 ± 0.016.

In the case of AGGGATAC, the “PBM E-score of 8-mer” value stood at -0.319 ± 0.026.

As for GCGTGCTA, the “PBM E-score of 8-mer” value is 0.261 ± 0.0046.

Turning to GCTAGCAC, the “PBM E-score of 8-mer” value was found to be 0.33 ± 0.0063.

On to AAGAGTGT, for which the “PBM E-score of 8-mer” value came out at 0.289 ± 0.055.

Consider GGTGTAAC, for which the “PBM E-score of 8-mer” value came out at 0.363 ± 0.027.

For the sequence CCACCTCC, the “PBM E-score of 8-mer” value is 0.305 ± 0.024.

As for AAGGGTGA, the “PBM E-score of 8-mer” value was 0.19 ± 0.0034.

On to CTAGGTAA, for which the “PBM E-score of 8-mer” value is -0.173 ± 0.055.

As for ACACGTGC, the “PBM E-score of 8-mer” value was found to be 0.387 ± 0.023.

For the sequence ATGTCATA, the “PBM E-score of 8-mer” value was -0.187 ± 0.0068.

For AACACGTT, the “PBM E-score of 8-mer” value worked out at 0.386 ± 0.014.

Regarding CACCTTGC, the “PBM E-score of 8-mer” value came out at 0.4191 ± 0.0029.

In the case of GGACACCA, the “PBM E-score of 8-mer” value turned out to be 0.0777 ± 0.029.

For the sequence AGGCGTTC, the “PBM E-score of 8-mer” value was 0.0817 ± 0.053.

Take CTGGTGCC: the “PBM E-score of 8-mer” value is 0.128 ± 0.018.

CTTGTAGC: the “PBM E-score of 8-mer” value worked out at 0.0941 ± 0.012.

Regarding AGGCGAGC, the “PBM E-score of 8-mer” value was -0.25 ± 0.068.

Take CGCGAGAA: the “PBM E-score of 8-mer” value is 0.32 ± 0.0046.

For the sequence CCATTAAC, the “PBM E-score of 8-mer” value amounted to 0.0966 ± 0.0036.
